# This is a sample that favours compounds with a hit; in the whole collection about 7.3% have one here.
# RORgamma inh – ROR gamma (mouse) transcription inhibition; AID 2551; Drosophila S2 Gal4-RORgamma UAS-luciferase reporter, 20 h; actives 5.4% (n = 310,000); Potency, µM (highest dose often 53.6 µM), inactives show top-dose activity change, negative = inhibition, usual class: inhibitors; P51450; further: nearly all actives have a fitted effect of over 60% in size
# Target sequence (P51450 whole entry, looked up, the tested form may be a part): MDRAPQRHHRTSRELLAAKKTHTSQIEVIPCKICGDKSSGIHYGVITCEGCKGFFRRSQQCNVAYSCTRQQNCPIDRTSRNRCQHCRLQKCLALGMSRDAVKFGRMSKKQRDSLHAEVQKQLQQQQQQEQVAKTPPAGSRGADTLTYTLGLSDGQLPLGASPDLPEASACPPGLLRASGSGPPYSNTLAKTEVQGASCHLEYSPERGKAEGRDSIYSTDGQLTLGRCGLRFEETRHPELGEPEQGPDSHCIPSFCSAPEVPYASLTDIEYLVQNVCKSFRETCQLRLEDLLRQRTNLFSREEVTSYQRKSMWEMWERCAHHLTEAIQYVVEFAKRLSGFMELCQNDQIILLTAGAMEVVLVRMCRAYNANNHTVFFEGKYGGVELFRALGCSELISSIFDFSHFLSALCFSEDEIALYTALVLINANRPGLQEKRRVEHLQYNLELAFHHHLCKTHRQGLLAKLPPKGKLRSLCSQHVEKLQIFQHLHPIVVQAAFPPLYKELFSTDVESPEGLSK
#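 Stably transfected Drosophila Schneider cells are the test system, with ROR gamma fused to Gal4 and luciferase under UAS control; luminescence is read after 20 hr of 700 uM copper sulfate induction at ambient temperature.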
# Gal4-VP16 FLuc – counter-screen for ROR gamma inhibitors: Gal4-VP16 reporter | actives 3.5% (n = 310,000) | Potency, µM (highest dose often 53.6 µM), without a hit: at the top dose activity, negative = inhibition, usual class: inhibitors | Drosophila S2 Gal4-VP16 UAS-luciferase, luminescence, 20 h;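 further: Gal4-VP16 expression switched on by copper sulfate through the metallothionein promoter; nearly all actives have a fitted effect of over 50% in size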
# Tau fibril ThT – inhibitors of human tau fibril formation, thioflavin T binding. actives 2.1% (n = 270,000). AID 1460. P10636. Potency, µM (series often up to 57.4 µM), for inactives: at the highest dose activity, negative = inhibition, usual class: inhibitors. recombinant tau K18 P301L, heparin-induced fibrillization, ThT fluorescence; further: nearly all actives have a fitted effect of over 55% in size
# Target sequence (P10636 561-689 P618L limits assumed): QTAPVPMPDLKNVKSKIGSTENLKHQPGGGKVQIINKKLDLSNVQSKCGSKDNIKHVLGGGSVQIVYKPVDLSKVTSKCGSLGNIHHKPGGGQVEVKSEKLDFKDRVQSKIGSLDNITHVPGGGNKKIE
#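 ThT emission at 510 nm, taken 1 hr after adding 30 uM dye, quantifies aggregates formed when 20 uM heparin acts on human tau K18 P301L for 6 hr at 37 C.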
# Tau fluor cs – counter-screen for tau fibril formation inhibitors; tau K18 P301L Alexa594 fluorescence, heparin fibrillization; Potency, µM (titrated, usually from 57.7 µM), inactives show top-dose activity change, negative = decrease; actives 0.93% (n = 280,000); AID 1463; further: nearly all actives have a fitted effect of over 55% in size
#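 Human tau K18 P301L (15 uM unlabeled, 0.24 uM Alexa 594-labeled) in 100 mM sodium acetate pH 7 with 20 uM heparin, 6 hr at 37 C. ThT 30 uM added, 1 hr ambient; Alexa 594 FP and total fluorescence read at 555/632 nm.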
# Tau FP inhib – tau fibrillization inhibition (FP) | K18 P301L tau heparin fibrillization, Alexa594 FP, 6 h | P10636 | AID 1468 | actives 0.39% (n = 280,000) | Potency, µM (highest dose often 57.7 µM), for inactives: at the top dose activity, negative = inhibition, most hits filed as inhibitors; further: nearly all actives have a fitted effect of over 55% in size
#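 Steps: dispense K18 P301L tau (15 uM plus 0.24 uM Alexa 594 tracer, final) in pH 7 sodium acetate; add compound; add heparin (20 uM final); incubate 6 hr, 37 C; add ThT (30 uM final); after 1 hr ambient, read FP.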
# An asterisk follows results filed as active; ? = inconclusive; . = not tested or not shown; [ ] = dose if it differs, or a comment. The call rests on the fitted dose curve; in most records, active means well fitted curve in the direction sought with a large enough effect; inconclusive means small, poorly fitted or top-dose-only effect, or another doubt; inactive means no such curve, though single readings can be large; an effect the other way counts as inactive or inconclusive. On the % scale 0 is the no-effect control and ±100 the full control effect; potency means the concentration at half of the fitted maximal effect.
SMILES,RORgamma inh,Gal4-VP16 FLuc,Tau fibril ThT,Tau fluor cs,Tau FP inhib
O=C(NCCc1ccc(F)cc1)C(=O)NCC(c1cccs1)S(=O)(=O)c1ccc(Cl)cc1 (centres undefined),.,.,-6%,-23%,-8%
COc1ccc(NC(=O)Nc2ccc(Cc3ccncc3)cc2)c(OC)c1,13%,?,?,25µM*[quencher],?
Cc1cc(C)n(-c2nnc(N3CCN(c4ccc(F)cc4)CC3)nn2)n1,7%,-16%,13µM*,-24%,5%
Nc1[nH]n(-c2ccccc2)c(=O)c1N=Nc1ccc2c(c1)OCCO2,?,?,6.3µM*,11µM*[quencher],-12%
Cc1cccc(/C=N/n2c(-c3ccco3)n[nH]c2=S)c1,?,-20%,?,-25%,-4%
COc1cc(/C=C2/C(=O)NN(c3cccc(C)c3)C2=O)cc([N+](=O)[O-])c1O,2%,-15%,14µM*,-18%,0%
Nc1nc2ccccc2n1/N=C/c1ccc(-c2ccccc2)o1,7.9µM*,?,?,?,-8%
COc1cc(Br)cc(CNc2ccc(F)c([N+](=O)[O-])c2)c1O,?,?,16µM*,25µM*[quencher],-1%
Cc1cccc(C(=O)NC(=S)N2CCN(C)CC2)c1,1.3µM*,8.9µM*,-10%,-8%,-8%
COc1cccc(OC)c1OCCCOc1cccc2cccnc12,?,?,-15%,-1%,0%
CCOc1cc(/C=C2\N=C(SC)SC2=O)cc([N+](=O)[O-])c1OC(C)=O,-7%,-15%,3.5µM*,?,-11%
O=C(Nc1ccccc1)c1ccc2nc(-c3ccco3)c(-c3ccco3)nc2c1,-20%,?,?,?,?
Cc1ccc(NC(=S)Nc2cc(-c3ccccc3)[nH]n2)cc1Cl,0.79µM*,2.2µM*,-10%,?,?
COc1ccc(/C=N/Nc2ncnc3sc4c(c23)CCCC4)cc1OC,3.2µM*,4µM*,?,-24%,13%
Cc1ccc(-n2cc[nH]c2=S)c(C)c1,10µM*,?,-2%,1%,6%
Cc1cc(/C=N/Nc2nc(N)ncc2[N+](=O)[O-])c(C)n1-c1cccc(C(F)(F)F)c1,6.3µM*,?,?,-27%,1%
CN(C(=O)c1ccco1)c1nc(-c2ccc(F)cc2)cs1,-9%,-3%,.,.,.
O=C(CCCN1C(=O)/C(=C\c2ccccc2)SC1=S)Nc1ccc(O)cc1,2µM*,1.8µM*,?,14µM*[quencher],14%
Cc1ccc(C2N(c3nccs3)C(=O)C3CCCN32)cc1 (centres undefined),13µM*,-16%,?,-13%,?
CCc1ccc(C2C(C#N)=C(N)SC(N)=C2C#N)s1,?,3%,14µM*,?,?
O=C(c1cccs1)[C@@H]1[C@@H]2C(=O)N(Cc3ccc4c(c3)OCO4)C(=O)[C@@H]2C2c3ccccc3C=CN21 (some centres undefined),-11%,2%,22µM*,?,?
C=CCNC(=S)Nc1ccccc1,-126%,?,-3%,-5%,6%
COc1ccccc1N1CCN(c2cc(C)nc3nc(-c4ccc(Cl)cc4)nn23)CC1,.,.,-3%,9%,1%
S=C(NCc1ccccc1)NC1CCCc2ccccc21 (centres undefined),2.5µM*,11µM*,-7%,-24%,-11%
O=C(CCC(=O)Nc1ccc(F)cc1)N/N=C/c1ccccc1,15%,-7%,.,.,.
SMILES,RORgamma inh,Gal4-VP16 FLuc,Tau fibril ThT,Tau fluor cs,Tau FP inhib
CCCCN(CC)C(=O)CSc1nc2n[nH]c(C)c2c(=N)n1-c1cccc(C)c1,-8%,-16%,?,-18%,?
c1ccc(-c2nc(NCc3cccnc3)c3ccccc3n2)cc1,9%,-10%,14%,-23%,-11%
Cc1ccc2nc(NCc3ccco3)c(C=NCc3ccco3)c(=O)n2c1,33%,-6%,?,-13%,-6%
N=c1oc2cc(O)ccc2cc1C(=O)Nc1ccccn1,35%,0%,?,4%,1%
CCOC(=O)c1nnc(-c2ccc(C)cc2)nc1Oc1ccc(Cl)cc1Cl,-27%,?,?,-10%,-2%
O=C(NCCNC(=O)c1cc(OCC(F)(F)F)ccc1OCC(F)(F)F)Nc1cccc(C(F)(F)F)c1,?,-30%,-19%,?,10µM*
Cc1cccc(NC(=S)NC(=O)c2ccco2)c1C,3.5µM*,11µM*,.,.,.
CC(NC(=O)Cc1ccc(F)cc1)c1ccc(F)cc1 (centres undefined),?,-3%,-1%,-2%,-4%
COc1ccccc1NC(=O)Cn1c(=O)n(-c2ccc(C)cc2)c(=O)c2c1cnn2C,.,.,-5%,-9%,-6%
Cc1ccc(Cl)cc1N1CCN(CCNC(=O)Nc2ccc(Cl)cc2)CC1,.,.,-1%,?,13µM*
O=C(CSc1nc2ccccc2n1CCc1ccccc1)c1ccc(O)c(O)c1,7.9µM*,?,?,25µM*[quencher],-3%
CC(C)C(=O)Nc1ccc(NC(=O)c2ccc(COc3ccccc3)cc2)cc1,27%[1.91 µM],-11%,.,.,.
C=CCN1C(=O)/C(=c2\sc3nc(=O)c(Cc4ccccc4Cl)nn3c2=O)c2ccccc21,13µM*,?,?,-12%,?
CCCCOc1ccc(CNC(=O)c2cnc3sc(N4CCCCCC4)nn3c2=O)cc1,.,.,9%,3%,-1%
Cc1ccc(CNS(=O)(=O)c2cc(C(=O)Nc3ccc(C(C)C)cc3)ccc2F)cc1,.,.,-4%,?,?
CSc1nc(C)cc(OCC(=O)N/N=C/c2ccccc2O)n1,0.89µM*,0.71µM*,-4%,-13%,-18%
COc1ccc(Cl)cc1-c1n[nH]c(=S)n1Cc1ccccc1,5µM*,5µM*,.,.,.
Cn1ncc(Cl)c1C(=O)N1CCC(Cc2ccccc2)CC1,0%,15%,.,.,.
Oc1c(Cl)cc(Cl)cc1/C=C/c1ccc2cccc(O)c2n1,2.5µM*,7.1µM*,?,?,3%
CC1=CC(C)(C)NC(=S)N1c1ccc(C)cc1C,1.4µM*,2.8µM*,-3%,-4%,2%
COc1ccc(-c2cn3cc(C)ccc3n2)cc1OC,11µM*,?,?,-8%,-9%
COc1cc(O)c(CCO)c2c1C(=O)C[C@@H](C)O2,-2%,3%,8%,3%,-2%
COc1ccc(C(=O)N/C(=C/c2cccnc2)C(=O)N2CCN(C)CC2)cc1OC,-3%,-25%,.,.,.
CC(NC(=O)C1CCCCC1)c1ccc2c(c1)OCCO2 (centres undefined),11%,0%,1%,5%,5%
